Results on 96 compounds are retold here after PubChem BioAssay AID1347416 (National Center for Advancing Translational Sciences (NCATS), 2020).

About 1,600 (39%) of roughly 4,100 compounds were called active. About 25% were inconclusive and are not listed. Calls come from the whole dose curve; as a rule, active = well fitted inhibition curve with a large enough effect; inconclusive = small, poorly fitted or top-dose-only effect; inactive = no such curve, though single readings can be large or run the other way. Some of the results follow. Entries that show only a call come without a potency.
Potency is the fitted concentration of half-maximal effect.

The test in a line: qHTS Validation assay for Inhibitors of Plasmodium falciparum Dd2 growth in vitro. Note: nearly all actives have a fitted effect of over 70% in size. The conditions noted are these: P. falciparum Dd2 in RBCs, SYBR Green growth, 72 h; series mostly up to 28.7 µM. The method in brief:
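P. falciparum Dd2-infected red blood cells (2.5% hematocrit, 0.3% parasitemia) grown 72 h at 37 °C under 5% O2 with compounds in a titration, 29 uM to 0.5 nM final. Growth read as SYBR Green-1 fluorescence after ~16 h lysis; artesunate 300 nM as positive control.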
For orientation: qHTS replaces the single test concentration by a dilution series.
Consider `Cc1ccc(NC2=C(c3ccc(C(F)(F)F)cc3)C(=O)c3ccccc32)cc1F`, for which the Potency was 1.88 µM (active).
The result for `COc1ccc(-c2ccc3nnc(CNC(=O)Cc4cccc(F)c4)n3n2)cc1` reads “inactive”; that for `Cc1cc(Nc2ccc(Br)c(C)c2)n2nc(C)nc2n1`, 1.33 µM (active).
On to `CCOC(=O)c1c(C)[nH]c(C)c1S(=O)(=O)N1CCN(c2cccc(C(F)(F)F)c2)CC1`, for which the Potency entry was “inactive”.
Then `Cc1ccccc1NC(=O)c1c(NC(=O)c2cccs2)sc2c1CCC(C)C2` (stereo unspecified), with “inactive”; and `CCCc1cc(=O)oc2cc(C)cc(OC(C)C(=O)NCC(O)c3ccccc3)c12` (stereo unspecified), with 0.842 µM (active); and `Cc1ccc(C)n1-c1nnc(N2CCCC(C(=O)NCc3ccccc3)C2)s1` (stereo unspecified), with “inactive”.
Then `c1ccc(CCNc2nc(-c3ccccn3)cs2)cc1`, with 7.5 µM (active).
As for `CCN(c1ccccc1)S(=O)(=O)c1cc(Br)cc2c1N(C(=O)C1CC1)CC2`, the Potency was 2.99 µM (active).
Then `COc1ccc(-c2cc3c(=O)n(CCNC(=O)c4ccc(OC)nc4)ccn3n2)cc1`, with “inactive”.
The result for `CC(C)N1C(=O)C(CC(=O)N(C)Cc2cccnc2)=C2CCCCC21` (stereo unspecified) reads “inactive”; that for `COc1ccc(C2Sc3ccccc3NC3=C2C(=O)c2ccccc23)c(OC)c1OC` (stereo unspecified), 0.75 µM (active).
Then `COc1ccc(-c2noc(-c3cccn3CC(=O)Nc3cc(C)ccc3C)n2)cc1F`, with “inactive”.
For the compound `COc1ccc(-c2nn(-c3ccc(F)cc3)c(OC(C)=O)c2-c2ccc(NC(C)=O)cc2)cc1OC`, the Potency is 15 µM (active).
As to `O=C(C1Cn2cccc2C(=O)N1Cc1ccccc1)N1CCN(c2ncccn2)CC1` (stereo unspecified), the Potency result is “inactive”.
On to `CC1CCN(C(=O)CSc2nc(-c3ccc(C(C)C)cc3)no2)CC1`, for which the Potency was 1.19 µM (active).
Turning to `COc1ccc(C2=C(C(C)=O)Sc3nnc(-c4ccc(Cl)cc4)n3N2C(C)=O)cc1OC`, the Potency was 3.76 µM (active).
The result for `CN(C)[C@H]1CCCCN(C(=O)CCc2ccc(-c3ccc(Cl)cc3)[nH]2)C1` reads “inactive”; that for `COc1ccc(-n2nc(C(=O)NCC(=O)N3CCN(c4ccccc4OC)CC3)c3ccccc3c2=O)cc1OC`, 6.68 µM (active).
The result for `CCN(CC)C(=O)N1CCCCC1c1noc(COc2ccc(F)cc2)n1` (stereo unspecified) reads “inactive”; that for `COc1ccc(NC(=O)Cn2cccc2-c2nc(-c3ccc(OC)c(F)c3)no2)cc1`, 4.73 µM (active).
As to `CNC(=O)N1CCC(Cc2nncn2C(C)C)C1` (stereo unspecified), the Potency result was “inactive”.
The result for `Cn1cc(-c2ccccc2Oc2ccccc2)c2nc(CN3CCOCC3)cn2c1=O` reads “inactive”; that for `CC(NC(=O)Cn1c(-c2cccs2)cc2cc(F)ccc21)c1ccccc1` (stereo unspecified), 2.66 µM (active); that for `CCn1cc(CN2CCC(N3CC(OCC4CC4)C34CCCCC4)CC2)cn1` (stereo unspecified), 8.41 µM (active).
Then `CCOC(=O)c1c(C)[nH]c(C)c1S(=O)(=O)N1CCCC(C(=O)N2CCN(c3cccc(C)c3C)CC2)C1` (stereo unspecified), with 1.33 µM (active); and `CN(Cc1cc(-c2cccnc2)no1)C(=O)C1COc2ccccc2C1` (stereo unspecified), with “inactive”.
The result for `Cc1nccn1CC(O)Cn1c2ccccc2c2ccccc21` (stereo unspecified) reads 8.41 µM (active); that for `O=C(Cn1ccn2nc(-c3ccc(F)cc3)c(CO)c2c1=O)Nc1ccc(Cl)cc1F`, “inactive”.
Regarding `CCOC(=O)c1c(NC(=O)CSc2nc3ccccc3c(=O)n2-c2ccccc2)sc(C(C)=O)c1C`, the Potency was 13.3 µM (active).
Then `COc1ccccc1N1CCN(C(=O)CNS(=O)(=O)c2ccc(Br)s2)CC1`, with “inactive”; and `CC(=O)N1CCCC(c2nn(C)c(=O)n2C2CCCC2)C1` (stereo unspecified), with “inactive”.
The result for `O=C(c1ccccc1-c1ccccc1)N1CCC(c2ncc[nH]2)CC1` reads “inactive”; that for `c1ccc(Nc2nc(NCc3ccco3)c3ccccc3n2)cc1`, 1.68 µM (active).
Then `Cc1noc(C(C)N(C)C(=O)c2cc(COc3ccccc3F)[nH]n2)n1` (stereo unspecified), with “inactive”.
As to `COc1ccc(NC(=O)CN(C)C(=O)c2oc3c(ccc4ccccc43)c2C)cc1`, the Potency is 0.531 µM (active).
With `COc1ccc(Cl)cc1C(=O)NCc1nnc2c(-c3nc(C(C)C)no3)cccn12`, the Potency entry is “inactive”.
Then `Cc1ccc(C)c(-c2[nH]ncc2CN2CCCC(CO)(CCc3ccccc3)C2)c1` (stereo unspecified), with “inactive”.
Consider `C1CCC(COCCc2noc(C3CNC3)n2)C1`, for which the Potency entry was “inactive”.
The result for `COc1cccc(CNC(=O)CSc2n[nH]c(-c3ccccc3Cl)n2)c1OC` reads “inactive”; that for `Cn1nccc1C(=O)N1CCC2(CC1)NCCc1c2[nH]c2ccccc12`, “inactive”.
The result for `COc1ccc(S(=O)(=O)N(C)C)cc1NC(C)C(=O)Nc1cccc(C#N)c1` (stereo unspecified) reads 6.68 µM (active); that for `O=C(COc1ccc(-c2nnc3n2CCCC3)cc1)Nc1cccc(Br)c1`, “inactive”; that for `CCCN(CC1CC1)C(=O)[C@@H]1COCC(=O)N1Cc1ccccc1`, “inactive”.
The result for `Cc1cc2c(c3oc(=O)c4ccccc4c13)CN(Cc1ccc(F)cc1)CO2` reads 2.66 µM (active); that for `CCOc1ccc(NS(=O)(=O)c2csc(C(N)=O)c2)cc1`, 7.5 µM (active).
Take `COc1ccc2nc(C[C@@H]3C[C@@H](C(C)C)[C@H](CNCc4ccccc4OC)C=C3C)[nH]c2c1`: the Potency was 9.44 µM (active).
The result for `CCn1ncc(Cl)c1C(=O)Nc1ccncc1` reads “inactive”; that for `c1ccc2sc(Sc3ncnc4sccc34)nc2c1`, 0.944 µM (active).
Then `COCc1ccc2c(c1)c(OC(C)(C)C(=O)N1CCN(CCO)CC1)nn2Cc1ccccc1`, with 9.44 µM (active); and `CC(C)c1ccc(OCc2ccc(C(=O)O)o2)cc1`, with “inactive”.
`Cc1cc2nn(-c3ccc(F)cc3)nc2cc1N`: the Potency result was “inactive”.
Then `COc1ccc(CN2CCC3(CC(c4ccc(OC)cc4)=NO3)C2)cc1` (stereo unspecified), with “inactive”; and `Cc1ccc(CNCc2cc3c(C(C)(C)C)nn(-c4ccccc4)c3[nH]c2=O)cc1`, with 0.266 µM (active); and `O=C(O)Cn1c(-c2ccccn2)nc2ccccc21`, with “inactive”.
`CN1CCC2(C1)CN(Cc1ccccc1)c1ccc(C(=O)Nc3ccc(F)cc3)cc12` (stereo unspecified): the Potency is 19.3 µM (active).
Then `O=C1CCN(S(=O)(=O)c2ccccc2)CCCC(C(=O)NCCc2cccnc2)CCN1` (stereo unspecified), with “inactive”; and `CCOc1ccc2[nH]c3c(NCCN(C)C)ncnc3c2c1`, with 16.8 µM (active); and `CC1CCC2(CC1)NC(=O)N(CC(=O)Nc1ccc(Cl)cc1)C2=O` (stereo unspecified), with “inactive”.
Regarding `Cc1ccc([S+](=O)([O-])NC2CCCN(c3nc4ncccc4o3)C2)cc1` (stereo unspecified), the Potency entry is “inactive”.
Turning to `CCC(C)N(CCNC(=O)c1ccc2c(c1)NC(=O)c1ccccc1S2)C1CCCCC1` (stereo unspecified), the Potency is 13.3 µM (active).
For `O=C(NCc1nnc2ccc(-c3ccccc3)nn12)c1ccoc1`, the Potency result is “inactive”.
Regarding `Cc1ccsc1C(=O)Nc1cccc(-c2nnc3n2CCCC3)c1`, the Potency result is “inactive”.
Then `O=c1[nH]c(N2CCOCC2)nc2c1CCN(Cc1ccccc1C(F)(F)F)CC2`, with 4.73 µM (active).
The result for `C=CCc1c(C)[nH]c2ccc(C)cc2c1=O` reads “inactive”.
For the compound `CCOC(=O)c1[nH]c(C)c(CCC(=O)N2CCN(c3cc(Cl)ccc3C)CC2)c1C`, the Potency is 1.19 µM (active).
Then `CN(C)C[C@@H]1CN(C)C[C@H]1NS(=O)(=O)c1ccc(Br)cc1`, with 13.3 µM (active); and `CCCCSc1nnc2c(n1)OC(C)N(C(C)=O)c1ccccc1-2` (stereo unspecified), with “inactive”; and `OCc1cccc(-c2ccc3ncc(Nc4ccc(OCCN5CCCC5)cc4)n3n2)c1`, with 3.44 µM (active).
For `CN(C)C(=O)C1CN(C(=O)Nc2cccc(Br)c2)CC12CCOCC2` (stereo unspecified), the Potency entry is “inactive”.
The result for `CCN(CC)CCNC(=O)c1c(O)c2cccc3c2n(c1=O)CCC3` reads 10.6 µM (active); that for `CCOC(=O)C1CCN(C(=O)c2cc(C(C)(C)C)nn2Cc2ccccc2)CC1`, 4.73 µM (active); that for `Cc1cn2nc(C(=O)NCc3ccccc3Cl)cc2c(=O)[nH]1`, “inactive”.
Regarding `CC(=O)N1CCCN(C(=O)c2c[nH]c3ncccc23)CC1`, the Potency result is “inactive”.
As for `CNC(=O)[C@@H]1CN(Cc2ccc(C#N)cc2)C[C@H]1COC`, the Potency entry was “inactive”.
Then `O=C(Cc1cccc(F)c1)N1CCC(Oc2ccccc2-c2nc(C3CC3)no2)C1` (stereo unspecified), with “inactive”; and `Cc1cc(C)cc(N=Cc2[nH]c3ccc(Br)c(Cl)c3c2O)c1`, with 11.9 µM (active); and `CC1=C[C@@H](CNC(=O)c2cnccn2)[C@H](C(C)C)C[C@H]1Cc1nc2ccc(F)cc2[nH]1`, with “inactive”.
Then `OC(Cc1ccncc1)(c1ccccc1)c1ccccc1`, with “inactive”.
The result for `CCOc1ccc(-c2nonc2NC(=O)COc2c(C)cc(C)cc2C)cc1OCC` reads “inactive”; that for `Cc1ccc(O)c(CN2CCCC(c3nc(CC(C)C)no3)C2)c1` (stereo unspecified), 9.44 µM (active); that for `Nc1ccc(NC(=O)c2cccc(C(=O)Nc3ccc(N)cc3Cl)c2)c(Cl)c1`, “inactive”.
Take `COc1ccc(CN2CC[C@H](c3nnc(-c4ccccc4F)o3)C2)cc1`: the Potency entry was “inactive”.
The result for `Cc1cn2nc(C(=O)N3CCC(NC(=O)c4ccc(F)cc4)CC3)cc2c(=O)[nH]1` reads “inactive”; that for `Cn1c(=S)[nH]c2sc3c(c2c1=O)CCC(C(C)(C)C)C3` (stereo unspecified), 5.31 µM (active).
On to `Cn1nc(-c2nncn2CC2CC2)c2c1CCN(C(=O)c1nn(C)c3ccccc13)C2`, for which the Potency result is “inactive”.
For `Cc1cnc(CCNC(=O)Cn2c(=O)oc3ccccc32)n1C1CC1`, the Potency result is “inactive”.
On to `CCCC(=O)NC(c1ccc(C(C)C)cc1)c1ccc2cccnc2c1O` (stereo unspecified), for which the Potency was 13.3 µM (active).
The result for `Cc1ccccc1C(=O)N1CCC2(CC1)N(c1ccccc1)C(=O)CS2(=O)=O` reads “inactive”; that for `CCO[C@@H]1OC(C(=O)N2CCN(Cc3ccc4c(c3)OCO4)CC2)=C[C@H](c2cn(C(C)=O)c3ccccc23)[C@H]1CCCO`, 9.44 µM (active); that for `COc1ccc(C(=O)NCc2nc(-c3cccc(C)c3)no2)cc1OC`, “inactive”.
Turning to `COc1nc2c(cc1CNC(=O)C(C)(C)OC)C(=O)N(CCc1ccccn1)C2`, the Potency entry is “inactive”.
For the compound `CC1CN(C(=O)Nc2ccc(C(=O)NCCc3ccccc3)cc2)c2ccccc2S1` (stereo unspecified), the Potency result is “inactive”.
The result for `COc1ccccc1N1CCN(CCCNC(=O)c2cnn(-c3cccc(Cl)c3)c2C2CCN(C(=O)OC(C)(C)C)CC2)CC1` reads 2.11 µM (active).
`Nc1nonc1-n1nnc(C(=O)N/N=C/c2ccc(Cl)cc2)c1-c1ccc2c(c1)OCO2`: the Potency is 0.376 µM (active).
Then `COC(=O)[C@H](Cc1ccc(OC)cc1)NC(=O)[C@H]1CN(C(=O)Nc2ccccc2)CCN1C(=O)NC(C)C`, with “inactive”.
